# Results published in PubChem BioAssay (Tox21).
# Inconclusive results are not listed. Where a call stands in place of a potency, no number is given. Unmarked numbers belong to inactive results. The source made the active and inactive calls. Unless noted, calls follow the shape of the dose curve; as a rule, active = well fitted curve in the direction sought with a large enough effect in the repeat runs; inconclusive = weak or mixed curves; inactive = no such curve, though single readings can be large; an effect the other way counts as inactive or inconclusive.
# Tests used:
# [1] = qHTS assay to identify small molecule agonists of the AP-1 signaling pathway - cell viability counter screen (AID 1159525; calls by dose curve; also: nearly all actives have a fitted effect of over 55% in size; also: potency is read from the fitted curve at half-maximal effect)
# Summary of the method: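 Each titration point was normalised to DMSO and tetra n-octyl ammonium bromide controls. The read was Cell Titer Glo luminescence after 30 min at RT, following 5 h compound exposure of ME-180 AP-1-bla cells at 37 °C.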
# [2] = qHTS assay to identify small molecule agonists of the AP-1 signaling pathway (AID 1159526; calls by dose curve)
# [3] = biological target: Retinoic acid receptor RXR-alpha (Homo sapiens) (UniProt P19793); experiment: qHTS assay to identify small molecule agonists of the RXR signaling pathway (AID 1159527; calls by dose curve; also: nearly all actives have a fitted effect of over 35% in size; also: potency is read from the fitted curve at half-maximal effect)
# Summary of the method: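 16 hr incubation of compound-treated RXR-alpha-UAS-bla HEK 293T cells (2% charcoal-stripped FBS, 37 C) preceded a 2 hr room-temperature LiveBLAzer FRET substrate step and blue/green fluorescence measurement.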
# [4] = qHTS assay to identify small molecule agonists of the RXR signaling pathway - cell viability counter screen (AID 1159529); also: nearly all actives have a fitted effect of over 50% in size; also: potency is read from the fitted curve at half-maximal effect
# Summary of the method: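 In this parallel viability measure, GeneBLAzer RXR-alpha HEK 293T cells (2% charcoal-stripped FBS) were given a 5 hr preincubation, treated with compounds 16 hr at 37 C, and read by CellTiter-Glo luminescence.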
# [5] = qHTS assay to identify small molecule antagonists of the retinoic acid receptor (RAR) signaling pathway (AID 1159552; also: nearly all actives have a fitted effect of over 50% in size)
# Summary of the method: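 C3RL4 RARE-luc cells, overnight plating; retinol 1 uM final added right after compound; 6 hr 37 C; luciferase read at 30 min RT.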
# [6] = qHTS assay to identify small molecule agonists of the peroxisome proliferator-activated receptor delta (PPARd) signaling pathway - cell viability counter screen (AID 743211); also: nearly all actives have a fitted effect of over 55% in size; also: potency is read from the fitted curve at half-maximal effect
# Summary of the method: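 qHTS cell viability: PPARd-bla HEK293H; 17 h cpd, 37C; CellTiter-Glo, luminescence at 30 min RT.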
# [7] = biological target: Peroxisome proliferator-activated receptor delta (Homo sapiens) (UniProt Q03181); experiment: qHTS assay to identify small molecule agonists of the peroxisome proliferator-activated receptor delta (PPARd) signaling pathway (AID 743212; calls by dose curve)
# Summary of the method: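 Cells expressing a UAS-driven beta-lactamase reporter (PPARd-bla HEK293H) were given test compounds after a 5 h settle and kept at 37 C. Reporter activity was then measured as FRET fluorescence using LiveBLAzer B/G substrate.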
# [8] = qHTS assay to identify small molecule antagonists of the peroxisome proliferator-activated receptor delta (PPARd) signaling pathway - cell viability counter screen (AID 743213); also: nearly all actives have a fitted effect of over 50% in size; also: potency is read from the fitted curve at half-maximal effect
# Summary of the method: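 HEK293H PPARd UAS-bla cells, 5 h pre-incubation, compound + L165041 300 nM final, 17 h 37 C; B/G FRET substrate 2 h RT; then CellTiter-Glo 30 min RT, luminescence.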
# [9] = biological target: Peroxisome proliferator-activated receptor delta (Homo sapiens) (UniProt Q03181); experiment: qHTS assay to identify small molecule antagonists of the peroxisome proliferator-activated receptor delta (PPARd) signaling pathway (AID 743215; active = well fitted inhibition curve with a large enough effect in the signal ratio in the repeat runs, not every such curve was filed as active; the % refers to the signal ratio;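 also: cells stimulated with agonist L165041 at 300 nM final during compound exposure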; also: potency is read from the fitted curve at half-maximal effect)
# Summary of the method: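 Agonist L165041 (300 nM final) added with compound to PPARd-bla HEK293H UAS-bla reporter cells; 17 h incubation at 37 C. Read-out: LiveBLAzer FRET substrate, 2 h at room temperature, fluorescence intensity.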
# [10] = qHTS assay to identify small molecule agonists of the farnesoid-X-receptor (FXR) signaling pathway - cell viability counter screen (AID 743218); also: nearly all actives have a fitted effect of over 45% in size; also: potency is read from the fitted curve at half-maximal effect
# Summary of the method: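 Viability counter screen in the same wells: CellTiter-Glo luminescence, 30 min room-temperature incubation, measured after the beta-lactamase read. Cells were GeneBLAzer FXR-UAS-bla HEK 293T, compound-treated 16 h at 37C.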
# [11] = qHTS assay to identify small molecule antagonists of the farnesoid-X-receptor (FXR) signaling pathway - cell viability counter screen (AID 743221; active = well fitted cell-killing curve with a large enough effect in the repeat runs, not every such curve was filed as active; also: nearly all actives have a fitted effect of over 50% in size)
# Summary of the method: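 After a 5 h settling period, FXR-bla HEK 293T cells receive compound and chenodeoxycholic acid (50 uM final) and incubate 16 h at 37 C; CellTiter-Glo luminescence, read after 30 min at room temperature, reports cell viability.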
# [12] = biological target: Vitamin D3 receptor (Homo sapiens) (UniProt P11473); experiment: qHTS assay to identify small molecule antagonists of the vitamin D receptor (VDR) signaling pathway (AID 743223; active = well fitted inhibition curve with a large enough effect in the signal ratio in the repeat runs, not every such curve was filed as active; the % refers to the signal ratio)
# Summary of the method: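 Reporter line VDR-bla; stimulus 1alpha,25-(OH)2 vitamin D3, 3 nM final; compound co-addition, 16 h 37C/5% CO2; LiveBLAzer B/G substrate 2 h RT; fluorescence intensity.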
# [13] = qHTS assay to identify small molecule agonists of the vitamin D receptor (VDR) signaling pathway - cell viability counter screen (AID 743224); also: nearly all actives have a fitted effect of over 50% in size; also: potency is read from the fitted curve at half-maximal effect
# Summary of the method: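 Counter screen run in the same wells as the VDR-bla reporter assay: CellTiter-Glo luminescence, 30 min at room temperature, after 16 h compound treatment at 37C of cells pre-plated for 4 h.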
# [14] = qHTS assay to identify small molecule antagonists of the vitamin D receptor (VDR) signaling pathway - cell viability counter screen (AID 743225); also: nearly all actives have a fitted effect of over 50% in size; also: potency is read from the fitted curve at half-maximal effect
# Summary of the method: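 Parallel cytotoxicity test: VDR-UAS-bla HEK 293T, 3 nM (final) 1-alpha,25-dihydroxyvitamin D3 with test compound, 16 h, 37C. Endpoint is CellTiter-Glo luminescence in the same wells.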
# [15] = biological target: Nuclear receptor ROR-gamma (Homo sapiens) (UniProt P51449); experiment: qHTS assay to identify small molecule antagonists of the retinoid-related orphan receptor gamma (ROR-gamma) signaling pathway (AID 1159521; also: nearly all actives have a fitted effect of over 50% in size; also: potency is read from the fitted curve at half-maximal effect)
# Summary of the method: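 Decreased RORE-driven luciferase luminescence indicates antagonism. Tet-on RORγ CHO cells received compound, then 1 uM final doxycycline 2 h later; signal read after 16 h incubation.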
# [16] = qHTS assay to identify small molecule antagonists of the retinoid acid receptor (RAR) signaling pathway - cell viability counter screen (AID 1159551); also: nearly all actives have a fitted effect of over 35% in size
# Summary of the method: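 Cytotoxicity counter screen: ATP content quantified by CellTiter-Glo luminescence in C3RL4 cells treated 6 hr at 37 C with compound and retinol (1 uM final). Cells plated at 1,000/well and cultured overnight before dosing.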
# [17] = qHTS assay to identify small molecule agonists of the retinoic acid receptor (RAR) signaling pathway (AID 1159553)
# Summary of the method: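 Luminescence was measured 30 min after luciferase reagent addition at room temperature. Before that, C3RL4 reporter cells (1,000 per well, plated overnight) were treated with compound for 6 hr at 37 C and 5% CO2.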
# [18] = biological target: Bile acid receptor (Homo sapiens) (UniProt Q96RI1); experiment: qHTS assay to identify small molecule antagonists of the farnesoid-X-receptor (FXR) signaling pathway (AID 743217; active = well fitted inhibition curve with a large enough effect in the signal ratio in the repeat runs, not every such curve was filed as active; the % refers to the signal ratio)
# Summary of the method: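 Antagonist mode: chenodeoxycholic acid at 50 uM final stimulates a UAS-driven beta-lactamase reporter in HEK 293T FXR-bla cells during 16 h, 37C compound exposure. Read-out is FRET substrate fluorescence after 2 h at room temperature.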
# [19] = qHTS assay to identify small molecule antagonists of the retinoid-related orphan receptor gamma (ROR-gamma) signaling pathway - cell viability counter screen (AID 1159520); also: nearly all actives have a fitted effect of over 50% in size
# Summary of the method: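 Tet-on ROR gamma CHO cells (1,000/well) were plated 4 hr, given compounds in DMSO for 2 hr at 37 C, then induced with 1 uM final doxycycline for 16 hr. Viability was read as ATP by CellTiter-Glo luminescence after 30 min.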
# [20] = biological target: Bile acid receptor (Homo sapiens) (UniProt Q96RI1); experiment: qHTS assay to identify small molecule agonists of the farnesoid-X-receptor (FXR) signaling pathway (AID 743220; active = well fitted activation curve with a large enough effect in the signal ratio in the repeat runs, not every such curve was filed as active; the % refers to the signal ratio)
# Summary of the method: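 FXR-UAS-bla HEK 293T cells carrying a UAS-driven beta-lactamase reporter were plated for 5 h at 37C/5% CO2, then exposed to DMSO-dissolved Tox21 10K compounds for 16 h at 37C. A LiveBLAzer B/G FRET substrate was loaded for 2 h at room temperature before fluorescence reading.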
# Peroxisome proliferator-activated receptor delta (Homo sapiens), sequence (Q03181 whole entry, looked up): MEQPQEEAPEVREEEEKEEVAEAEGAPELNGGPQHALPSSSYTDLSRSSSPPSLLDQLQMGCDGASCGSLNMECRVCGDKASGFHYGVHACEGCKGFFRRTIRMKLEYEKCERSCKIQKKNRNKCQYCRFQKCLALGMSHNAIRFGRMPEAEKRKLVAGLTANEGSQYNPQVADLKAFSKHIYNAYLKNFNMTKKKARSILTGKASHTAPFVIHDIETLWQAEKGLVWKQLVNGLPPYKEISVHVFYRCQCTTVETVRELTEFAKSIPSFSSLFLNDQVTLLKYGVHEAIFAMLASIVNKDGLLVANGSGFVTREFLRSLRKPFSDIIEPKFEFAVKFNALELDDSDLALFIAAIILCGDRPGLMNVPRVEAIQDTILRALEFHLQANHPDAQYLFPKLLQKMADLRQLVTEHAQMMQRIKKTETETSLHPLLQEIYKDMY
# Retinoic acid receptor RXR-alpha (Homo sapiens), sequence (P19793 whole entry, looked up): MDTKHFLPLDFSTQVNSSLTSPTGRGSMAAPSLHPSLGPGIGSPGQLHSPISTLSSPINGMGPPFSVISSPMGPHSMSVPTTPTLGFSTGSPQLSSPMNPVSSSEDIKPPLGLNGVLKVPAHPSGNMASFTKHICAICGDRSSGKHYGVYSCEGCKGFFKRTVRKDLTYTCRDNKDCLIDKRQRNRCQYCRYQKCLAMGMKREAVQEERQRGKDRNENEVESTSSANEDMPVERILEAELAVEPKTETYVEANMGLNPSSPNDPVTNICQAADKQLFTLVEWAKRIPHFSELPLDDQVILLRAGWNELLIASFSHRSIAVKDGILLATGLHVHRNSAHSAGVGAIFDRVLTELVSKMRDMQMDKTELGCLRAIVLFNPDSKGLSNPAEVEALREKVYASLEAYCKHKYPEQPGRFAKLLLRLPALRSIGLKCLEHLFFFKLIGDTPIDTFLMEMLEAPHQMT
# Vitamin D3 receptor (Homo sapiens), sequence (P11473 whole entry, looked up): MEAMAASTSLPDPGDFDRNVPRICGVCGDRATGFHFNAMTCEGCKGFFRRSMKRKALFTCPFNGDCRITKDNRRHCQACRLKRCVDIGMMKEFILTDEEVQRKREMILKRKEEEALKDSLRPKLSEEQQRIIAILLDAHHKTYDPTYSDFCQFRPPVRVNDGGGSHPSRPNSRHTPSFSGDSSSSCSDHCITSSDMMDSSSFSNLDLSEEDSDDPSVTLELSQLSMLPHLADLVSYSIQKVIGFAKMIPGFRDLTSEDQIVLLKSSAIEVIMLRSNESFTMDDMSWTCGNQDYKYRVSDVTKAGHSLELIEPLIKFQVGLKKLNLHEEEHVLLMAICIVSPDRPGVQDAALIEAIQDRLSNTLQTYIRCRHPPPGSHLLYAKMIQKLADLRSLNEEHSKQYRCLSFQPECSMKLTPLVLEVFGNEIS
# Bile acid receptor (Homo sapiens), sequence (Q96RI1 whole entry, looked up): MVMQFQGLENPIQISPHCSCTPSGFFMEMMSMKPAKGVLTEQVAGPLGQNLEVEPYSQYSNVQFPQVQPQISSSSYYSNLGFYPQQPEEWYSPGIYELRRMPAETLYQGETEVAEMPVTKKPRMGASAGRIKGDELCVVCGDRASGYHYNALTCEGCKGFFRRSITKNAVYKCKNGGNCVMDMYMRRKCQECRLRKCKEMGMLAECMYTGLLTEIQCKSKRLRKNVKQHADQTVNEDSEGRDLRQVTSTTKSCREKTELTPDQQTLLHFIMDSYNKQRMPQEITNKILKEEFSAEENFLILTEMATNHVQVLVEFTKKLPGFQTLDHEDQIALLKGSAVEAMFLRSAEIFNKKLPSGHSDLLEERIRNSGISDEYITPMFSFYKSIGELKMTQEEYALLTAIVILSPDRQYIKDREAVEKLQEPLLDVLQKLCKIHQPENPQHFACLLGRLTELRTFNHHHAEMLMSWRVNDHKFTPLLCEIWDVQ
structure (smiles),measurement,setting,value
c1ccc(-c2nc3ccccc3[nH]2)cc1,Potency,[1],inactive
same,Potency,[2],inactive
same,Potency,[3],inactive
same,Potency,[4],inactive
same,Potency,[5],inactive
O=C1CCCCCCCCCCCCCC1,Potency,[6],inactive
same,outcome,[7],inactive
same,Potency,[8],inactive
same,Potency,[9],inactive
same,Potency,[10],inactive
same,Potency,[11],inactive
same,Potency,[12],inactive
same,Potency,[13],inactive
same,Potency,[14],inactive
same,Potency,[15],inactive
same,Potency,[1],inactive
same,Potency,[2],inactive
same,Potency,[3],inactive
same,Potency,[4],inactive
same,Potency,[16],inactive
same,Potency,[5],inactive
same,Potency,[17],inactive
CC(C)c1ccc2sc3ccccc3c(=O)c2c1,Potency,[18],inactive
same,Potency,[10],inactive
same,Potency,[11],inactive
same,Potency,[14],inactive
same,Potency,[19],inactive
same,Potency,[2],inactive
CCCCCCCCCCCCN1CCCC1=O,Potency,[6],54.9 µM (active)
same,outcome,[7],inactive
same,Potency,[13],49 µM (active)
same,Potency,[15],inactive
same,Potency,[3],inactive
same,Potency,[4],54.9 µM (active)
same,Potency,[16],inactive
same,Potency,[5],inactive
CC(c1cc(C(C)(C)C)cc(C(C)(C)C)c1O)c1cc(C(C)(C)C)cc(C(C)(C)C)c1O,Potency,[15],19.3 µM (active)
same,Potency,[2],inactive
same,Potency,[3],3.47 µM (active)
same,Potency,[16],inactive
S=C1NC=NC2N=CNC12 (stereo not given),Potency,[10],11 µM (active)
same,outcome,[20],inactive
same,Potency,[12],inactive
same,Potency,[13],3.09 µM (active)
same,Potency,[14],7.77 µM (active)
same,Potency,[2],inactive
same,Potency,[4],6.92 µM (active)
same,Potency,[17],inactive
CCOc1ccc([N+](=O)[O-])cc1,Potency,[6],49.7 µM (active)
same,Potency,[8],44.3 µM (active)
same,Potency,[13],49.7 µM (active)
same,Potency,[14],22.2 µM (active)
same,Potency,[1],49.7 µM (active)
same,Potency,[4],49.7 µM (active)
same,Potency,[5],inactive
c1ccc(-c2ccc(C(c3ccccc3)n3ccnc3)cc2)cc1 (stereo not given),Potency,[6],29.8 µM (active)
same,outcome,[7],inactive
same,Potency,[9],26.6 µM (active)
same,Potency,[12],inactive
same,Potency,[14],inactive
same,Potency,[15],15 µM (active)
same,Potency,[1],inactive
same,Potency,[4],inactive
same,Potency,[16],inactive
same,Potency,[5],inactive
